Data on 33 molecules can be found in PubChem BioAssay AID1851 (National Center for Advancing Translational Sciences (NCATS), 2009).

Out of some 16,000 compounds screened, about 2,600 (16%) were called active. Not shown: some 20% with an inconclusive outcome. Calls follow the shape of the dose curve; as a rule, active = well fitted curve in the direction sought with a large enough effect; inconclusive = small, poorly fitted or top-dose-only effect, or effect the other way; inactive = no such curve, though single readings can be large or run the other way. Not all results are given here. Peptide text beside a SMILES is read from it.
% is scaled to controls: 0 for no effect and ±100 for the full control effect.

In the assay the target is Cytochrome P450 2D6 (Homo sapiens) (UniProt P10635). Kind of assay: Cytochrome panel assay with activity outcomes. Conditions: recombinant CYP, pro-luciferin dealkylation, luminescence, p450-cyp2d6; series mostly up to 57.1 µM.
Sequence of Cytochrome P450 2D6 (Homo sapiens) (P10635 whole entry, looked up): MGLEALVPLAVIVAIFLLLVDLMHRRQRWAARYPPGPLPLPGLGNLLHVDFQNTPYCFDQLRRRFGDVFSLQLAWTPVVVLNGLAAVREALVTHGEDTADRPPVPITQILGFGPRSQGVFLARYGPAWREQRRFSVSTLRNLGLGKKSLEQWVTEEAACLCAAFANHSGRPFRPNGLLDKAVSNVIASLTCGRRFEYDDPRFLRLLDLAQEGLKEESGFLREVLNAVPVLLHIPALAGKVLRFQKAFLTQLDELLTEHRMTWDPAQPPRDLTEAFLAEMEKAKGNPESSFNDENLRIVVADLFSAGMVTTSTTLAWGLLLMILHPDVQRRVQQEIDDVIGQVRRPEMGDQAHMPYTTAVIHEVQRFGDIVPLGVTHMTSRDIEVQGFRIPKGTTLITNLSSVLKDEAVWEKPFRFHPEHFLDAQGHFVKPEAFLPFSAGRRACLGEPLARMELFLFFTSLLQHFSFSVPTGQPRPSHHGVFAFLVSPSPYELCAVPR
With `Cc1nc2cncnc2n(Cc2ccc(F)cc2)c1=O`, the AC50 (as a rule, the midpoint of the concentration-response curve, whichever way the signal moves) is “inactive”.

With `Cn1c(-c2ccccc2)cnc1N`, the AC50 was 11200 nM (active).

Take `O=C(Nc1cccc(-c2nc3ncccc3o2)c1)c1sc2ccccc2c1Cl`: the AC50 entry is “inactive”.

As for `C[C@](N)(COP(=O)(O)O)C(=O)O`, the AC50 result was “inactive”.

Consider `CCN(Cc1ccccc1)Cc1cccc([N+](=O)[O-])c1`, for which the AC50 was 794 nM (active).

Turning to `Cc1ccccc1NC(=O)CSc1nnc(-c2ccccc2)n1-c1ccccc1`, the AC50 is 1780 nM (active).

Take `COc1ccc2c3c(ccc2c1)N[C@H](C(=O)O)CC3`: the activity, negative = inhibition was 3.59% [at 11.4 µM] (inactive).

As to `CCOc1ccc(OCc2ccc(C(=O)N3CCc4ccccc4C3)o2)cc1`, the AC50 result was “inactive”.

Turning to `C[C@H]1CCCC=CC2C[C@H](OC(=O)CN(C)C)C[C@@H]2[C@@H](O)/C=C\C(=O)O1` (stereo partly drawn), the activity, negative = inhibition is 9.34% [at 11.4 µM] (inactive).

As to `C=CCSc1nc(C)cc(/C=C\c2ccccc2)c1C#N`, the AC50 was 2820 nM (active).

On to `Cc1ccc(C2/C(=C(/O)c3ccc(Cl)cc3)C(=O)C(=O)N2CC2CCCO2)o1` (stereo not drawn), for which the AC50 entry is “inactive”.

As for `COc1ccccc1CN1CC2(CCN(C(=O)c3cnccn3)CC2)C1`, the AC50 result is “inactive”.

On to `Cc1cnc(C(=O)OCC(=O)NC(C)C)cn1`, for which the AC50 result was “inactive”.

Consider `O=c1c2ccccc2nnn1CSc1nnc(COc2ccc(Cl)cc2)n1Cc1ccco1`, for which the AC50 result was “inactive”.

In the case of `CC(C)(C)C(=O)OCOC(=O)[C@@H]1N2C(=O)[C@@H](NC(=O)[C@H](N)c3ccccc3)[C@H]2SC1(C)C`, the AC50 entry is “inactive”.

For the molecule `O=C(CSc1nnc(-c2ccccc2)n1-c1ccccc1)c1cccs1`, the AC50 was 2510 nM (active).

Take `CCN(CC)CCCNC(=O)C1CCC(=O)N(c2ccc(OC)cc2)C1c1ccc(F)cc1` (stereo not drawn): the AC50 entry is “inactive”.

For `O=C(O)Cc1c[nH]c2ccc(O)cc12`, the AC50 entry was “inactive”.

In the case of `CN(Cc1ccco1)c1ncncc1-c1cccnc1`, the AC50 entry was “inactive”.

For the molecule `O=c1c2ccccc2nc2n1CCc1c-2[nH]c2ccccc12`, the AC50 result is “inactive”.

As for `O=C(CCn1c(=S)[nH]c2ccccc2c1=O)NCCCN1CCOCC1`, the AC50 result is “inactive”.

With `CSc1ncnc2c1ncn2[C@@H]1O[C@@H](CO)[C@H](O)O[C@@H]1O`, the activity, negative = inhibition was 14.1% [at 11.4 µM] (inactive).

For `Cc1ccc(OCC(=O)N/N=C\c2c(C)n(C)c3ccccc23)c([N+](=O)[O-])c1`, the AC50 result was “inactive”.

Consider `O=C(N/N=C/c1ccc(OCc2ccccc2)cc1)c1cccs1`, for which the AC50 entry was “inactive”.

For the molecule `CC(=O)N[C@@H](CC(=O)O)C(=O)N[C@@H](CCC(=O)O)C(=O)O` (Ac-Asp-Glu-OH), the AC50 result is “inactive”.

As to `NC(N)=NC(N)=Nc1c(F)c(F)c(F)c(F)c1F`, the activity, negative = inhibition was 13.6% [at 11.4 µM] (inactive).

As to `Clc1ccc(CSC2=NCCN2)cc1Cl`, the AC50 was 3160 nM (active).

As to `O=C(O)[C@@H]1CCCN1Cc1ccc2c(c1)OCO2`, the activity, negative = inhibition is 7.95% [at 11.4 µM] (inactive).

Regarding `CCOC(=O)c1ccc2nc(C)c(CCC(C)=O)c(Cl)c2c1`, the AC50 result is “inactive”.

On to `COc1ncc2nc(-c3cn(C)c4ccccc34)c(=O)n(Cc3ccc(F)cc3)c2n1`, for which the AC50 result is “inactive”.

In the case of `CCNc1ncc2nc(-c3cn(C)c4ccccc34)c(=O)n(Cc3cccs3)c2n1`, the AC50 entry is “inactive”.

Consider `Cc1ccc(C(=O)COC(=O)c2ccc3c(c2)C(=O)N(c2cccc4ncccc24)C3=O)cc1C`, for which the AC50 result was “inactive”.

Take `N#Cc1ccc(CN2CCCC3(CCN(C(=O)c4cccc(F)c4)CC3)C2)cc1`: the AC50 result is “inactive”.
